Measured values published in the supplement of paper PMC10981050.
Values joined by “and” are separate entries in the source; they are usually repeats but may differ in a detail not shown here. Identical values can stand only once. Counter-ions that a name gives are not always drawn.

Experiments:
Assay in all cases: cell viability relative to vehicle control; higher = less cytotoxic
Conditions in all cases: 10 µM
K562 = system: K562
In short: (§1)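 Four leukaemia lines, as CRISPR-edited mutant clones and isogenic wild-type clones, were tested against Selleck bioactive, kinase and epigenetic probe libraries after removal of identity-inconsistent compounds. Cells were exposed to a single 10 µM dose for 48 h, and CellTiter-Glo luminescence was then read. Viability was calculated relative to the on-plate vehicle control.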

MARIMO = system: MARIMO
In short: as §1

MOLM14 = system: MOLM14
In short: as §1

OCI-AML2 = system: OCI-AML2
In short: as §1

Row | SMILES | cell viability (K562; SRSF2 genotype: SRSF2 P95H/wt) | cell viability (K562; SRSF2 genotype: SRSF2 wt/wt) [%] | cell viability (MARIMO; SRSF2 genotype: SRSF2 P95H/wt) [%] | cell viability (MARIMO; SRSF2 genotype: SRSF2 wt/wt) [%] | cell viability (MOLM14; SRSF2 genotype: SRSF2 P95H/wt) [%] | cell viability (MOLM14; SRSF2 genotype: SRSF2 wt/wt) [%] | cell viability (OCI-AML2; SRSF2 genotype: P95H/wt) [%] | cell viability (OCI-AML2; SRSF2 genotype: wt/wt) [%]
1 | COc1cc(-n2c(=S)[nH]c3ccccc3c2=O)c(Cl)cc1Cl [Mdivi-1] | 91.9% and 96.6% | 94.2 | 90.7 | 95.2 | 91 | 102 | 109 | 116
2 | Cc1sc2c(c1C)C(c1ccc(Cl)cc1)=NC(CC(N)=O)c1nnc(C)n1-2 (stereo not drawn) | 65.2% and 63.5% | 69.8 | 30 | 36.7 | 20.1 | 20.3 | 15.3 | 29.4
3 | CC(=O)OC(C)(C)/C=C/C(=O)[C@](C)(O)[C@H]1[C@H](O)C[C@@]2(C)[C@@H]3CC=C4[C@H](C[C@H](O)C(=O)C4(C)C)[C@]3(C)C(=O)C[C@]12C [Cucurbitacin B] | 19.7% and 26.4% | 28.1 | 8.8 | 16.8 | 0.7 | 0.57 | 0.29 | 3.38
4 | CC1=C[C@]23C(=O)[C@@H](C=C(CO)[C@@H](O)[C@]2(O)[C@H]1O)[C@H]1[C@@H](C[C@H]3C)C1(C)C [Ingenol] | 113% and 98.6% | 111 | 109 | 107 | 111 | 108 | 68.2 | 79
5 | CC(C)(C)c1cc(C=C(C#N)C#N)cc(C(C)(C)C)c1O [Tyrphostin 9 (SF 6847)] | 14.4% and 18.5% | 18.5 | 23.8 | 23.8 | 17.7 | 12.2 | 5.2 | 11.5
6 | C=C[C@@H]1C2=CCOC(=O)C2=CO[C@H]1O[C@@H]1O[C@H](CO)[C@@H](O)[C@H](O)[C@H]1O [Gentiopicroside] | 97.2% and 95.7% | 96.3 | 94.5 | 99 | 98.5 | 104 | 94 | 108
7 | NC(=O)CN1CC(c2ccccc2)CC1=O (stereo not drawn) [Phenylpiracetam] | 94.8% and 94.3% | 97.6 | 102 | 96.9 | 99.8 | 98.1 | 101 | 103
8 | Cc1c(N)nc(C(CC(N)=O)NCC(N)C(N)=O)nc1C(=O)NC(C(=O)NC(C)C(O)C(C)C(=O)NC(C(=O)NCCc1nc(-c2nc(C(=O)NCCC[S+](C)C)cs2)cs1)C(C)O)C(O[C@@H]1O[C@@H](CO)[C@@H](O)[C@H](O)[C@@H]1O[C@H]1O[C@H](CO)[C@@H](O)[C@H](OC(N)=O)[C@@H]1O)c1cnc[nH]1 (stereo partly drawn) [Bleomycin sulfate] | 95.9% and 107% | 69.7 | 7.26 | 8.15 | 53.4 | 21.6 | 27 | 36.8
9 | CN(C)CCc1ccc(O)cc1 [Hordenine] | 104% and 106% | 103 | 108 | 106 | 101 | 109 | 107 | 94.8
10 | CN1C2CC(O)CC1C1OC12 (stereo not drawn) [Scopine] | 100% and 97.1% | 95.5 | 101 | 103 | 97 | 100 | 93.6 | 106
11 | CCN(C)C(=O)Oc1cccc([C@H](C)N(C)C)c1 [Rivastigmine tartrate (Exelon)] | 103% and 106% | 101 | 101 | 105 | 99.5 | 108 | 104 | 113
12 | OC(CNc1ccccc1)Cn1c2ccc(Br)cc2c2cc(Br)ccc21 (stereo not drawn) | 74.2% and 72.5% | 66.2 | 85.1 | 98.2 | 87.2 | 58.1 | 52.3 | 83.5
13 | COc1ccc(/C=C/c2cc(OC)cc(OC)c2)cc1 [3,4',5-Trimethoxy-trans-stilbene] | 26.9% and 46.4% | 39.7 | 47.5 | 35.7 | 15.3 | 6.3 | 38.2 | 36.4
14 | Cc1sc2c(c1C)C(c1ccc(Cl)cc1)=N[C@@H](CC(=O)OC(C)(C)C)c1nnc(C)n1-2 | 53.8% and 59.9% | 61.5 | 22.3 | 30.9 | 15.9 | 11.6 | 17.5 | 30.2
15 | O=C(O[C@H]1C[N+]2(CCCOc3ccccc3)CCC1CC2)C(O)(c1cccs1)c1cccs1 [Aclidinium Bromide] | 104% and 98.9% | 101 | 108 | 111 | 103 | 106 | 106 | 106
16 | O=c1ccc2cc(O[C@@H]3O[C@H](CO)[C@@H](O)[C@H](O)[C@H]3O)c(O)cc2o1 [Aesculin (Esculin)] | 104% and 98.9% | 100 | 96.9 | 97.7 | 101 | 99.7 | 95.1 | 93.3
17 | C/C(=C\c1csc(C)n1)[C@@H]1C[C@@H]2O[C@]2(C)CCC[C@H](C)[C@H](O)[C@@H](C)C(=O)C(C)(C)[C@@H](O)CC(=O)O1 [Patupilone (EPO906, Epothilone B)] | 29% and 37% | 39.4 | 7.88 | 6.51 | 8.36 | 2.95 | 6.03 | 11.7
18 | CN1CC=C(c2ccccc2)CC1 [MPTP hydrochloride] | 100% and 99.7% | 102 | 107 | 111 | 103 | 105 | 92.5 | 108

Row | SMILES | cell viability (K562; SRSF2 genotype: SRSF2 P95H/wt) | cell viability (K562; SRSF2 genotype: SRSF2 wt/wt) [%] | cell viability (MARIMO; SRSF2 genotype: SRSF2 P95H/wt) [%] | cell viability (MARIMO; SRSF2 genotype: SRSF2 wt/wt) [%] | cell viability (MOLM14; SRSF2 genotype: SRSF2 P95H/wt) [%] | cell viability (MOLM14; SRSF2 genotype: SRSF2 wt/wt) [%] | cell viability (OCI-AML2; SRSF2 genotype: P95H/wt) [%] | cell viability (OCI-AML2; SRSF2 genotype: wt/wt) [%]
19 | CN1CCC(c2c[nH]c3ccc(O)cc23)CC1 | 107% and 100% | 102 | 101 | 104 | 103 | 102 | 91.8 | 105
20 | CCC1(c2cccc(O)c2)CCCCN(C)C1 (stereo not drawn) [Meptazinol HCl] | 96.2% and 101% | 100 | 91 | 93.7 | 103 | 98.1 | 96.4 | 92.4
21 | C[C@]12CC[C@H](O)C[C@@]1(O)CC[C@@H]1[C@@H]2CC[C@]2(C)[C@@H](C3=CC(=O)OC3)CC[C@]12O [Periplogenin] | 8.32% and 13% | 12.9 | 14.3 | 11.9 | 7.26 | 1.77 | 4.72 | 8.91
22 | Cc1c([C@H](C)[C@@H]2NC[C@@H](C)C[C@H]2O)ccc2c1C[C@H]1[C@H]2CC=C2C[C@@H](O)CC[C@@]21C [Veratramine] | 73.9% and 73% | 75 | 64.7 | 64.5 | 81.1 | 89.6 | 47.1 | 62.9
23 | CC(C)c1ccc(CO)cc1 [4-Isopropylbenzyl Alcohol] | 107% and 98.3% | 97.1 | 99.9 | 110 | 102 | 105 | 87.7 | 97.4
24 | C=CCCCCCCCCC(=O)O[C@H]1CC[C@H]2[C@@H]3CCC4=CC(=O)C=C[C@]4(C)[C@H]3CC[C@]12C [Boldenone Undecylenate] | 100% and 92.8% | 95.7 | 86 | 89.2 | 57.4 | 26.7 | 38.1 | 36.7
25 | Cn1c(COP(=O)(NCCBr)NCCBr)cnc1[N+](=O)[O-] | 102% and 109% | 103 | 39.3 | 56 | 29.1 | 12.8 | 29.4 | 40.1
26 | O=c1[nH]c2ccccc2n1CCCN1CCC(n2c(=O)[nH]c3cc(Cl)ccc32)CC1 [Domperidone (Motilium)] | 78.9% and 85.9% | 79.7 | 77.9 | 87.4 | 92.4 | 91.8 | 78.8 | 85.7
27 | CN1[C@@H]2CC[C@H]1C[C@@H](OC(=O)C(CO)c1ccccc1)C2 (stereo partly drawn) [Atropine sulfate] | 105% and 99.4% | 100 | 105 | 112 | 110 | 107 | 94 | 97.8
28 | C[N+]1(C)[C@@H]2C[C@@H](OC(=O)[C@H](CO)c3ccccc3)C[C@H]1[C@@H]1O[C@@H]12 [Methscopolamine (Pamine)] | 97.7% and 84.7% | 82.5 | 79.5 | 87.8 | 82.4 | 84.1 | 83.2 | 84.8
29 | COC(=O)Nc1nc2ccccc2[nH]1 [Carbendazim] | 35% and 44.4% | 51.9 | 36.2 | 31.8 | 58.5 | 49 | 60.5 | 52.2
30 | C[C@]12CCC(=O)C[C@@H]1CC[C@@H]1[C@@H]2CC[C@]2(C)[C@@H](O)CC[C@@H]12 [Dihydrotestosterone (DHT)] | 97% and 97.8% | 97.7 | 95.3 | 109 | 93.9 | 102 | 96.5 | 101
31 | CCCCCCC[n+]1ccc(-c2cc[n+](CCCCCCC)cc2)cc1 [DHBP dibromide] | 51.7% and 49.9% | 56.3 | 71 | 76.1 | 53.9 | 76.4 | 51.8 | 52.4
32 | N#C[C@H](O[C@@H]1O[C@H](CO[C@@H]2O[C@H](CO)[C@@H](O)[C@H](O)[C@H]2O)[C@@H](O)[C@H](O)[C@H]1O)c1ccccc1 [Amygdalin] | 104% and 107% | 102 | 104 | 107 | 106 | 108 | 107 | 95.3
33 | Cc1cccc(Cc2c[nH]cn2)c1C [Detomidine HCl] | 96.3% and 104% | 96.5 | 103 | 95.3 | 105 | 106 | 110 | 93.1
34 | COC1CC(OC2CCC3(C)C(CCC45OC46CCC(C(C)=O)C6(C)C(OC(C)=O)C(OC(=O)c4ccccc4)C35)C2)OC(C)C1OC1OC(C)C(O)C(OC)C1O (stereo not drawn) [Tenacissoside I] | 92.5% and 93.1% | 93.8 | 88.2 | 100 | 91.9 | 92.5 | 95 | 106
35 | O=c1[nH]c2ccc(Cl)cc2c(N[C@@H]2CN3CCC2CC3)c1-c1nc2ccccc2[nH]1 | 2.58% and 2.45% | 0.48 | 0.55 | 0.36 | 0.07 | -0.01 | 0.04 | 0.75
36 | CC(C)=CCCC(C(=O)O)C1CCC2(C)C3=C(CCC12C)C1(C)CCC(=O)C(C)(C)C1CC3 (stereo not drawn) [Beta-Elemonic] | 96% and 89.7% | 87.7 | 92.7 | 99 | 88.8 | 93.1 | 100 | 101
